This is part of a sample that, as a whole, favours compounds with a hit. Of some 83,000 tested, about 20% had one in any assay.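 Values shown are percent growth following 48 h exposure of cells in 96-well plates to a single concentration of compound; below 10 was considered active.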 Values without a mark were called inactive. Calls of active or inactive are those of the source.
The molecules below were run on MCF7 breast (assay: NCI-60 one-dose screen, 48 h (100 = growth as untreated, 0 = no growth, -100 = all killed)). Settings: 10 µM unless noted.
Protocol: Growth inhibition of the MCF7 human tumor cell line is measured as a screen for anti-cancer activity. Cells are grown in 96 well plates and exposed to the test compound for 48 hours. Compounds are tested at a single concentration, which is 10^-5 M for most compounds. The reported endpoint is percent growth (GI% or GIPRCNT), where numbers from 0 - 100% represent growth inhibition, and numbers from -100% - 0 represent cell death. For example, a value of 40 represents 60% growth inhibition. A value of 0 means no net growth occurred over the course of the experiment. A value of -40 indicates 40% of cells at the beginning of the experiment died by the end of the experiment. A value of -100 means all cells are dead at the end of the experiment.
NCI-60 Human Tumor Cell Lines Screen was performed using the standard one-dose NCI protocol, which is described in more detail at https://dtp.cancer.gov/discovery_development/nci-60/default.htm.
Compounds with GIPRCNT values below 10 were considered active. Activity score was based on GIPRCNT using the following formula: […]
Score is 0 for GIPRCNT values of 100 or above, 50 for GIPRCNT values of 0, and 100 for GIPRCNT values of -100.

Row | Structure (SMILES) | growth
1 | O=C(CSc1nc2ccccc2c(=O)n1-c1ccc(S(=O)(=O)Nc2ccc(Cl)nn2)cc1)Nc1ccc(S(=O)(=O)Nc2ccc(Cl)nn2)cc1 | 95.3%
2 | CN(C)CC(=O)Nc1nc(-c2cccc(NS(=O)(=O)c3cccc4c(N(C)C)cccc34)c2)cs1 | 68.3%
3 | Nc1cc(C(=O)N/N=C\c2ccc(OC(F)F)c(OC3CCCC3)c2)nn1CC(O)c1ccccc1 (stereo not given) | 89%
4 | COc1ccc(/C=N/NC(=O)c2c(N)nn(C)c2Nc2ccccc2)cc1 | 17.6%
5 | COc1ccc(OC)c(CCn2cncc2-c2c[nH]c3ccc(Cl)cc23)c1 | 21.6%
6 | Cn1c(SCC(=O)c2ccco2)nc2ccccc2c1=O | 18.3%
7 | CCCCc1nc2c(N)nc3ccccc3c2n1Cc1ccc(OC)cc1 | 59.7%
8 | N#CC1=C2NCCCNc3oc(nc3C#N)Cc3ccccc3CC(=N1)O2 | 33.8%
9 | CC(C)(O)c1cncc(-c2ccc3ncc(C#N)c(N4CCc5cc(F)c(Cl)cc54)c3c2)c1 | 8.93% (active)
10 | C/C(CC1(O)C(=O)Nc2ccccc21)=N\O (stereo not given) | 95.2%
11 | Cc1ccc(CSC2=C(Cl)CN(c3ccc(Cl)cc3)C2=O)cc1 | 79.1%
12 | CCCCN1C(=O)/C(=c2\sc3n(c2=O)C2C(NN=3)N(CC)C(=O)N2CC)c2cccc(C)c21 (stereo not given) | 21.1%
13 | COc1ccc(/C=N\NC(=O)c2cnn(CC(O)c3ccccc3)c2N)cc1OCc1ccc(Cl)cc1 (stereo not given) | 60.8%
14 | O=C1[C@H]2Cc3c([nH]c4ccccc34)[C@H](c3ccc(Cl)cc3)N2C(=O)CN1C1CCN(CC2CCCCC2)CC1 | 16.2%
15 | Cc1ccc2c(n1)C(=O)C(Cl)=C(Nc1ccccc1C(=O)OC(C)(C)C)C2=O | -60.1% (active)
16 | CCS(=O)(=O)Nc1ccc(C(=O)CC2(O)C(=O)Nc3ccccc32)cc1 (stereo not given) | 92.3%
17 | COC(=O)CCCNCCCn1ccc2cc(NCc3cccc(-c4ccccc4)c3C)ccc21 | 56.9%
18 | CS(=O)(=O)c1nccc(-c2c(-c3cccc(OCc4ccc(Cl)c(C(F)(F)F)c4)c3)nc3sccn23)n1 | -67.8% (active)
19 | O=S(=O)(Oc1ccc(-c2cn3ccoc3n2)cc1)c1cccc(C(F)(F)F)c1 | 89.5%
20 | COc1ccc(-c2cc(-c3ccc(N(C)C)cc3)n3c(n2)nc2ccccc23)cc1 | 40.7%

Row | Structure (SMILES) | growth
21 | CCCCCCNC(=O)Oc1ccc(/C(=C(/C)c2ccc(Cl)cc2)c2ccc(OCCN3CCCCCC3)cc2)cc1 | 15.7%
22 | NNc1nnc2nc(Nc3ccccc3)nc(Nc3ccc(S(N)(=O)=O)cc3)n12 | 97.8%
23 | C#CCN(C)CCCOc1ccc(NC(=O)CCCCCCCCC(=O)NO)cc1Cl | 31.9%
24 | CCc1cc(O)ccc1Nc1cc(-c2ccc(-n3cccn3)cc2)[nH]n1 | 34.3%
25 | CCC(=C(c1ccc(OCCN2CCCCCC2)cc1)c1ccc(OCCN2CCCCCC2)cc1)c1ccc(Cl)cc1 | -63.7% (active)
26 | C=C1CCc2nc(SCC(=O)O)ccc2N1 | 99.5%
27 | Cc1ccccc1NC(=O)Nc1nc2ccc([N+](=O)[O-])cc2s1 | 4.12% (active)
28 | O=C1Nc2ccccc2/C1=C/c1ccc(OCC(=O)c2ccccc2)cc1 | 88.7%
29 | C/C(=N\NC(N)=S)c1nnn(-c2ccc([N+](=O)[O-])cc2)c1C | 91.9%
30 | C#CCn1cc(/C=N/Nc2nc(-c3ccc(Br)cc3)cs2)c2ccccc21 | 64.1%
31 | CCC(=C(c1ccc(OCCN(C)C)cc1)c1ccc(OCCN(C)C)cc1)c1ccc(Cl)cc1 | -72.8% (active)
32 | C(=N\Nc1nc(N/N=C/c2ccc3c(c2)OCO3)nc(N2CCCCC2)n1)/c1ccc2c(c1)OCO2 | 54.8%
33 | O=C(/C=C/c1ccccc1Cl)Nc1ncc(Cc2cc(Cl)ccc2Cl)s1 | 16.6%
34 | Brc1ccc(-c2cc(-c3ccc4c(c3)OC=CO4)n[nH]2)s1 | 20.7%
35 | O=C(CCCCCC/C=C\c1csc(Br)n1)NO | 73.1%
36 | COc1ccccc1/C=C1\Oc2ccc(O)c(O)c2C1=O | 88.2%
37 | CN1CCN(c2ccc(Nc3nc(NCCNS(=O)(=O)c4ccc5ccccc5c4)c4sccc4n3)cc2)CC1 | 32.9%
38 | CS(=O)(=O)c1ccc(/C(=N/N=C(N)N)c2ccc(Cl)cc2)cc1 | 32.8%
39 | Cc1cc2nc3c4cc(C#N)ccc4n(CCN(C)C)c3nc2cc1C | 2.34% (active)
40 | CC(C)Sc1nc(-c2ccccc2)c(C#N)c(N2CCOCC2)n1 | 72.8%

From PubChem BioAssay (NCI)
